Drawing on PubChem BioAssay (NCI), this text covers growth for eight compounds.

Each structure is given as a SMILES string. About 83,000 compounds went through this panel and 20% of them were active in at least one assay; those are over-represented in the sample as a whole.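 For each line, cells grew in 96-well plates with the test compound present at a single concentration for 48 hours.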 Values without a mark were called inactive. Calls of active or inactive are those of the source. How the source made its calls: active means growth percent below 10; inactive means the rest.

Among the test systems are HCT-15 colon; HT29 colon; SNB-75 CNS; SNB-19 CNS; U251 CNS; PC-3 prostate; SK-MEL-5 melanoma; LOX IMVI melanoma; SK-MEL-28 melanoma; SK-MEL-2 melanoma; EKVX NSCLC; SN12C renal; UO-31 renal; TK-10 renal; ACHN renal; CAKI-1 renal; A498 renal; CCRF-CEM leukemia; MOLT-4 leukemia; UACC-62 melanoma.
Test in all cases: NCI-60 one-dose screen, 48 h (100 = growth as untreated, 0 = no growth, -100 = all killed)
Holding throughout (settings): 10 µM unless noted

For the compound `CCOC(=O)C#Cc1c(C(=O)OCC)nnn1[C@@H]1O[C@H](COC)[C@@H](OC)[C@H]1OC`, the growth was -12.2% (active) in the test with HCT-15 colon; 24.9% in the test on HT29 colon; 72.9% in the test with SNB-75 CNS; 97.9% in the test on SNB-19 CNS; 102% with U251 CNS; 92.4% in the test on PC-3 prostate. The growth is 98.3% in the test on SK-MEL-5 melanoma; 67% in the test on LOX IMVI melanoma; 96.3% with SK-MEL-28 melanoma; 92% with SK-MEL-2 melanoma; 107% in the test with EKVX NSCLC; 82.5% in the test with SN12C renal. The growth was 29.2% with UO-31 renal; 11.1% in the test on TK-10 renal; -35.3% (active) with ACHN renal; -91.2% (active) in the test on CAKI-1 renal; 99.1% in the test with A498 renal; 27.7% with CCRF-CEM leukemia. Further, the growth in the test with MOLT-4 leukemia was 58.6%.

Take `C=C(C)[C@@H]1CC[C@]2(C(=O)Nc3ccccn3)CC[C@]3(C)[C@H](CC[C@@H]4[C@@]5(C)CCCNC(C)(C)[C@@H]5CC[C@]43C)[C@@H]12`: the growth with HCT-15 colon is 13.1%; in the test on HT29 colon, 4.13% (active); with SNB-75 CNS it was 33.4%; in the test with SNB-19 CNS, 25%; in the test on U251 CNS it was 10.4%; with PC-3 prostate it was 17.3%. Further, the growth in the test with SK-MEL-5 melanoma was -96.5% (active); in the test on LOX IMVI melanoma, 10.9%; in the test on SK-MEL-28 melanoma, 31.9%; in the test with SK-MEL-2 melanoma, 41.2%; in the test with EKVX NSCLC, 25.3%; in the test with SN12C renal it was 20.8%. For the same compound, the growth was 55.9% with UO-31 renal; 28.4% in the test on TK-10 renal; 33.4% with ACHN renal; 34.8% in the test on CAKI-1 renal; 18.9% in the test on A498 renal; 9.61% (active) in the test on CCRF-CEM leukemia. Also, the growth in the test on MOLT-4 leukemia was -0.121% (active).

With `O=CCCCOCc1ccccc1`, the growth was 98.5% in the test on HCT-15 colon; 97.2% in the test on HT29 colon; 87.8% in the test with SNB-75 CNS; 100% in the test with SNB-19 CNS; 104% with U251 CNS; 95.6% in the test on PC-3 prostate. Also, the growth was 100% with SK-MEL-5 melanoma; 99% with LOX IMVI melanoma; 112% with SK-MEL-28 melanoma; 104% in the test on SK-MEL-2 melanoma; 95.6% in the test with EKVX NSCLC; 98.8% in the test with SN12C renal. For the same compound, the growth with UO-31 renal was 95%; with TK-10 renal, 97.7%; with ACHN renal, 101%; in the test with CAKI-1 renal, 98.1%; in the test on A498 renal, 85.8%; in the test with CCRF-CEM leukemia, 104%. In the test with MOLT-4 leukemia, the growth was 103%.

For the compound `C=CC(CC(c1ccccc1)(c1ccccc1)c1ccccc1)N(CC)CC` (stereo unspecified), the growth is 41.4% in the test with HCT-15 colon; 16.2% with HT29 colon; 68.1% in the test with SNB-75 CNS; 98.3% in the test on SNB-19 CNS; 62% with U251 CNS; 44.9% in the test on PC-3 prostate. Moreover, the growth in the test on SK-MEL-5 melanoma is 13.5%; in the test with UACC-62 melanoma it was 44.2%; in the test on LOX IMVI melanoma, 71.6%; with SK-MEL-28 melanoma it was 61.6%; with SK-MEL-2 melanoma, 93.7%; with EKVX NSCLC it was 75.7%. Also, the growth with UO-31 renal was 43.2%; with TK-10 renal, 73.6%; in the test with ACHN renal it was 85.8%; in the test with CAKI-1 renal, 65.6%; in the test with CCRF-CEM leukemia, 53.5%; with MOLT-4 leukemia, 56.2%.

As to `CS(=O)(=O)Nc1cc(-c2ccc3ncnc(Nc4ccc(OCc5ccccn5)c(Cl)c4)c3c2)cnc1Cl`, the growth in the test with HCT-15 colon is 25.1%; in the test with HT29 colon, -5.91% (active); in the test on SNB-75 CNS, -10.8% (active); in the test with SNB-19 CNS, 24%; in the test with U251 CNS it was -27.1% (active); in the test with PC-3 prostate it was 13.4%. For the same compound, the growth was -80.8% (active) in the test with SK-MEL-5 melanoma; -19.6% (active) in the test on LOX IMVI melanoma; 8.34% (active) in the test on SK-MEL-28 melanoma; -65% (active) in the test on SK-MEL-2 melanoma; 3.3% (active) in the test with EKVX NSCLC; 20% with SN12C renal. Moreover, the growth in the test with UO-31 renal is 0.194% (active); in the test on TK-10 renal, -19.8% (active); in the test with ACHN renal, 23.7%; with CAKI-1 renal it was 29.2%; in the test with A498 renal, -61% (active); in the test with CCRF-CEM leukemia, -2.25% (active). For the same compound, in the test with MOLT-4 leukemia, the growth was -29.5% (active).

On to `CCN(CC)CCOc1ccc(C(=O)/C=C\c2ccc(Cl)cc2Cl)cc1`, for which the growth with HCT-15 colon was 2.05% (active); in the test on HT29 colon it was -19.6% (active); with SNB-75 CNS, 82.9%; in the test on SNB-19 CNS it was 56.7%; in the test with U251 CNS, 24.9%; with PC-3 prostate, 23.3%. The growth was 6.5% (active) with SK-MEL-5 melanoma; -34.5% (active) in the test with UACC-62 melanoma; -77.3% (active) in the test with LOX IMVI melanoma; 32.5% in the test with SK-MEL-28 melanoma; 81% in the test on SK-MEL-2 melanoma; 63.5% in the test with EKVX NSCLC. Moreover, the growth was 25% in the test on UO-31 renal; 75.9% with TK-10 renal; 52.7% in the test on ACHN renal; 55% with CAKI-1 renal; 70% with A498 renal; 7.28% (active) in the test with CCRF-CEM leukemia. Moreover, the growth in the test with MOLT-4 leukemia is -13.1% (active).

As to `COc1ccc(C(c2cc(OC)c(OC)c(OC)c2)N2CCCCC2)cc1` (stereo unspecified), the growth with HCT-15 colon was 20.6%; with HT29 colon, 7.93% (active); with SNB-75 CNS it was 26.6%; in the test on SNB-19 CNS it was 30.4%; with U251 CNS, 26.1%; in the test on PC-3 prostate, 25.1%. The growth in the test with SK-MEL-5 melanoma was 29.5%; in the test with UACC-62 melanoma, 18.2%; in the test with LOX IMVI melanoma, 36.3%; in the test on SK-MEL-28 melanoma it was 47.2%; in the test with SK-MEL-2 melanoma it was 22%; in the test on EKVX NSCLC, 59.1%. Also, the growth in the test on UO-31 renal was 48.8%; in the test on TK-10 renal, 57.6%; with ACHN renal, 50.9%; in the test on CAKI-1 renal, 29.2%; in the test on A498 renal, 7.32% (active); in the test with CCRF-CEM leukemia, 29.9%. The growth in the test on MOLT-4 leukemia was 31.5%.

For `N#Cc1ccc(O)c(C2=NCC(c3ccc(-c4ccccc4)cc3)O2)c1` (stereo unspecified), the growth in the test with HCT-15 colon is 24.6%; in the test with HT29 colon it was 18.1%; in the test on SNB-75 CNS it was 26.2%; in the test on SNB-19 CNS it was 18%; with U251 CNS, 4.51% (active); in the test with PC-3 prostate it was 25.5%. Further, the growth is 3.96% (active) with SK-MEL-5 melanoma; 11.8% with LOX IMVI melanoma; 23.7% with SK-MEL-28 melanoma; -4.74% (active) in the test on SK-MEL-2 melanoma; 15.6% in the test with EKVX NSCLC; 29.8% in the test on SN12C renal. In addition, the growth is 1.37% (active) with UO-31 renal; 12.4% in the test with TK-10 renal; 11.6% in the test with ACHN renal; 3.1% (active) with CAKI-1 renal; 48.6% with A498 renal; 11.6% in the test on CCRF-CEM leukemia. Besides, in the test on MOLT-4 leukemia, the growth was 0.755% (active).
